The values that follow come from PubChem BioAssay.

The target in experiment [1] is Alpha-bungarotoxin (Bungarus multicinctus) (UniProt P60615). As to the kind of experiment: compounds binding labelled alpha-BTX control protein – biochemical, small-molecule microarray, Alexa647 label, 635/667 nm fluorescence, artefact control for SMM control protein annotation, profiling panel (AID 1117). The settings on record: alpha-BTX-A647 binding fluorescence, higher = more signal.

Experiment [2] deals with E3 ubiquitin-protein ligase XIAP (Homo sapiens) (UniProt P98170). As to the kind of experiment: small molecules binding XIAP protein – biophysical, small-molecule microarray, fluorescence 635 nm, primary screen (AID 1181).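 Note: score merges 667 nm emission and signal to noise over triplicate slides.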 As to conditions: higher = more signal.
Chain of E3 ubiquitin-protein ligase XIAP (Homo sapiens) (P98170 whole entry, looked up, the tested form may be a part): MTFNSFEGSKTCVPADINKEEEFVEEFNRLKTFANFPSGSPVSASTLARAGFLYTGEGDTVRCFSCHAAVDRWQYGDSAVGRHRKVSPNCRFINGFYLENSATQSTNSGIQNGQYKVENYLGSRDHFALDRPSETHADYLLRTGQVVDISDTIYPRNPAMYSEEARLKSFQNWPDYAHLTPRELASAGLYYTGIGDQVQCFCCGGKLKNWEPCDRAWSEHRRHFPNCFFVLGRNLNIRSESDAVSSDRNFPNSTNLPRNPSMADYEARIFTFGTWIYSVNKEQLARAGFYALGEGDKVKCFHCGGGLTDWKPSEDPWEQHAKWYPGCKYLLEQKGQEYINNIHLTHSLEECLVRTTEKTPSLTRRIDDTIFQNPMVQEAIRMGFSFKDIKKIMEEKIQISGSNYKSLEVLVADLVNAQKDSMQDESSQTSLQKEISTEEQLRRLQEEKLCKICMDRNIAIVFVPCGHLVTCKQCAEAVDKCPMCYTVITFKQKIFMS
Experiment [3] concerns XIP peptide (Xip251-270) binding. Nature of the experiment: XIP fragment 251-270 binding compounds – biochemical, small-molecule microarray, fluorescence 635/667 nm, 0.1 µg/mL protein, primary screen (AID 1182). The settings on record: fluorescent protein binding, 635 nm, higher = more signal, called active from +8 up or from −8 down.
The subject of the next experiment is XIP peptide (Xip251-270). Nature of the experiment: compounds binding XIP fragment 251-270 – biochemical, small-molecule microarray, fluorescence 635/667 nm, 0.5 µg/mL protein, primary screen (AID 1183). As to conditions: fluorescence 635 nm, higher = more signal.
A short description of experiment [4]: blood-stage malaria parasite viability loss – strain 3D7, DAPI fluorescence, 100 nL, primary screen (AID 1184).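 Note: parasites grown inside human red blood cells in medium with human serum.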 As to conditions: P. falciparum 3D7 growth, 3 d, higher = more signal.
The target of experiment [5] is Homeobox protein Hox-A13 (Mus musculus) (UniProt Q62424). Nature of the experiment: disruptors of Hoxa13 oligonucleotide interaction – biochemical, fluorescence polarization, labeled oligonucleotide, primary screen (AID 1185). The settings on record: Hoxa13:DNA binding, 15 min, higher = more signal, called active from +8 up or from −8 down.
Chain of Homeobox protein Hox-A13 (Mus musculus) (Q62424 whole entry, looked up): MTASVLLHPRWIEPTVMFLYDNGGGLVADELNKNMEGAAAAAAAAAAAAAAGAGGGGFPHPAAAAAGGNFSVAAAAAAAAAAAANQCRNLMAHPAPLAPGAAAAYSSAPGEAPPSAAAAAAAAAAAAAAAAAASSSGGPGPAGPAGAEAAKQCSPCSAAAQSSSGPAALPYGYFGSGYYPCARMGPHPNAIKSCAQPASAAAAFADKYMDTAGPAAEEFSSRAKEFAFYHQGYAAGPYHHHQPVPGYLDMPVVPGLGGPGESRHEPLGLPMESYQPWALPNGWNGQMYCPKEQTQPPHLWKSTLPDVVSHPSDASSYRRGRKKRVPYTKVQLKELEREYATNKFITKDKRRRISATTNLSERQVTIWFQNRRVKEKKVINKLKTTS
Experiment [6] in a line: blockers of DNA damage checkpoint Chk1 activation – imaging, HeLa, hydroxyurea, phospho-Chk1 antibody, percent positive cells, primary screen (AID 1186). As to conditions: hydroxyurea-induced phospho-Chk1 immunofluorescence imaging, higher = more signal.
Experiment [7] is described as follows: blockers of DNA damage checkpoint Chk1 activation – imaging, HeLa, hydroxyurea, phospho-Chk1 nuclear intensity, primary screen (AID 1187). The settings on record: hydroxyurea-induced phospho-Chk1 immunofluorescence imaging, higher = more signal.

Activity calls are given as the source filed them. Unless noted, the rule behind the calls is not given here.

Chain of Alpha-bungarotoxin (Bungarus multicinctus) (P60615 whole entry, looked up): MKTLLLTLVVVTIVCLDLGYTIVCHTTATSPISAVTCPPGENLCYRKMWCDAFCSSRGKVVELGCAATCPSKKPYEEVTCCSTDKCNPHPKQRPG

Turning to `C/C=C/[C@@H](CCn1cc(CCO[Si](C(C)C)(C(C)C)C(C)C)nn1)[Si](C)(C)c1ccc(OC)cc1`, the composite z-score in experiment [1] was -1.25; in experiment [2], -0.169; in experiment [3], -0.411 (inactive); in the experiment on XIP peptide (Xip251-270), -1.48. In addition, the z-score is -0.84 in experiment [4], -5.56 (inactive) in experiment [5], -0.233 (inactive) in experiment [6] and 0.122 (inactive) in experiment [7].
For `C=C(C(=O)CC[C@H](OC(C)=O)c1ccc(CO)o1)C(C)C`, the composite z-score is -0.292 in experiment [1], 0.0028 in experiment [2], 2.48 (inactive) in experiment [3] and -0.365 in the experiment on XIP peptide (Xip251-270). The z-score was -2.1 in experiment [4], -2.79 (inactive) in experiment [5], -0.17 (inactive) in experiment [6] and -0.428 (inactive) in experiment [7].
As for `[N-]=[N+]=NCc1ccccc1C[C@]1(C(=O)NCc2ccccc2)N=C(c2ccc(OCCCO)cc2)O[C@H]1c1ccccc1`, the composite z-score was 1.22 in experiment [1], 0.191 in experiment [2], 0.279 (inactive) in experiment [3] and -0.172 in the experiment on XIP peptide (Xip251-270). Further, the z-score is -2.32 in experiment [4], 1.43 (inactive) in experiment [5], -0.901 (inactive) in experiment [6] and -0.877 (inactive) in experiment [7].
Take `COC(=O)[C@@]1(CCC(=O)OC(C)(C)C)COC(c2ccc(OCCCO)cc2)=N1`: the composite z-score in experiment [1] is -0.741; in experiment [2], -0.217; in experiment [3], -0.191 (inactive); in the experiment on XIP peptide (Xip251-270), -1.66. The z-score in experiment [4] is -0.478; in experiment [5] it was -2.57 (inactive); in experiment [6] it was -0.14 (inactive); in experiment [7], 0.264 (inactive).
In the case of `CCCCCCC#C[Si](O[C@H](c1ccccc1)c1cn(Cc2ccccc2)nn1)(C(C)C)C(C)C`, the composite z-score is 0.172 in experiment [1], -0.0368 in experiment [2], 0.663 (inactive) in experiment [3] and -0.15 in the experiment with XIP peptide (Xip251-270). The z-score is -0.934 in experiment [4], 1.18 (inactive) in experiment [5], -0.766 (inactive) in experiment [6] and -0.601 (inactive) in experiment [7].
As for `COc1c(C)cc(-c2cc3c(c(CCc4ccccc4)n2)[Si](C(C)C)(C(C)C)OC3)cc1C`, the composite z-score in experiment [1] is -0.382; in experiment [2], -0.172; in experiment [3], 0.461 (inactive); with XIP peptide (Xip251-270), -0.436. In addition, the z-score is -0.633 in experiment [4], -0.207 (inactive) in experiment [5], -0.666 (inactive) in experiment [6] and -0.461 (inactive) in experiment [7].
In the case of `CC(C)(C)OC(=O)CC[C@]1(C(=O)NCc2ccccc2)N=C(c2ccc(OCCCO)cc2)O[C@H]1c1ccccc1N=[N+]=[N-]`, the composite z-score was 2.77 in experiment [1], -0.0095 in experiment [2], 0.735 (inactive) in experiment [3] and 0.725 in the experiment with XIP peptide (Xip251-270). The z-score in experiment [4] was -2.16; in experiment [5], -0.908 (inactive); in experiment [6], -0.328 (inactive); in experiment [7] it was 0.252 (inactive).
`CC(C)(C)OC(=O)CC[C@@]1(C(=O)NCc2ccccc2)N=C(c2ccc(OCCCO)cc2)O[C@@H]1c1ccccc1CN=[N+]=[N-]`: the composite z-score in experiment [1] was 1.55; in experiment [2] it was -0.227; in experiment [3] it was 1.42 (inactive); in the experiment with XIP peptide (Xip251-270), 0.733. Besides, the z-score in experiment [4] was -2.72; in experiment [5] it was -0.088 (inactive); in experiment [6] it was -0.763 (inactive); in experiment [7], -0.84 (inactive).
On to `CC(C)C(CO)N1C(=O)[C@@H]2[C@H]3C(=O)OCC=C[C@H]3OC23C=CCN(Cc2ccccc2)C(=O)[C@@H]13` (stereo partly drawn), for which the composite z-score in experiment [1] was -1.44; in experiment [2] it was 0.411; in experiment [3], -0.433 (inactive); with XIP peptide (Xip251-270), -1.18. Also, the z-score in experiment [4] is -0.383; in experiment [5] it was -2.93 (inactive); in experiment [6], -0.228 (inactive); in experiment [7], -0.647 (inactive).
As to `C=CCC(OC(C)=O)[C@@H]1[C@@H](N(Cc2cc3ccccc3o2)C(=O)c2ccc(-c3ccccc3)cc2)c2cc(OCCCO)ccc2N1C(=O)c1ccc(-c2ccccc2)cc1` (stereo partly drawn), the composite z-score in experiment [1] is 0.484; in experiment [2] it was -0.102; in experiment [3], -0.547 (inactive); in the experiment on XIP peptide (Xip251-270) it was -0.599. The z-score in experiment [4] is -1.63; in experiment [5] it was -0.639 (inactive); in experiment [6], -0.604 (inactive); in experiment [7], -0.195 (inactive).
For the molecule `C=C(COC)/C(=C/C[C@H](OC(C)=O)c1ccc(CO)o1)c1cnc2ccccc2c1`, the composite z-score was 2.83 in experiment [1], 0.292 in experiment [2], 1.5 (inactive) in experiment [3] and 0.807 in the experiment with XIP peptide (Xip251-270). Moreover, the z-score is -0.649 in experiment [4], -4.41 (inactive) in experiment [5], -0.595 (inactive) in experiment [6] and -0.669 (inactive) in experiment [7].
`CC(C)CNC(=O)[C@@H]1c2ccccc2C(=O)N(Cc2ccc(OC(F)(F)F)cc2)[C@H]1c1ccc(CO)cc1`: the composite z-score in experiment [1] was 1.74; in experiment [2] it was 0.205; in experiment [3], 0.0114 (inactive); in the experiment with XIP peptide (Xip251-270) it was 0.762. Besides, the z-score in experiment [4] is -0.192; in experiment [5], -2.67 (inactive); in experiment [6], -0.919 (inactive); in experiment [7] it was -1.36 (inactive).
In the case of `O=C(N1CCCCC1)[C@@]1(Cc2ccccc2)N=C(c2ccc(OCCCO)cc2)O[C@H]1c1ccccc1`, the composite z-score in experiment [1] is 3.12; in experiment [2], -0.0448; in experiment [3] it was 0.764 (inactive); in the experiment on XIP peptide (Xip251-270), 0.66. In addition, the z-score was -2.18 in experiment [4], -3.68 (inactive) in experiment [5], -1.29 (inactive) in experiment [6] and -1.55 (inactive) in experiment [7].
With `C=C(CCCC)/C(=C/C[C@H](OC(=O)c1ccncc1)c1ccc(CO)o1)c1cnc2ccccc2c1`, the composite z-score was 1.8 in experiment [1], -0.105 in experiment [2], 0.291 (inactive) in experiment [3] and 0.413 in the experiment with XIP peptide (Xip251-270). For the same molecule, the z-score is -0.209 in experiment [4], -4.76 (inactive) in experiment [5], -0.762 (inactive) in experiment [6] and -0.937 (inactive) in experiment [7].
For the molecule `C=CCN1C(=O)[C@@]2(O[C@@H](CCO)[C@H]([Si](C)(C)c3ccc(OC)cc3)[C@H]2C)c2cc(N(C=O)c3ccccc3)ccc21`, the composite z-score in experiment [1] was 0.37; in experiment [2] it was -0.0203; in experiment [3], 0.527 (inactive); in the experiment on XIP peptide (Xip251-270), 0.345. For the same molecule, the z-score in experiment [4] is -2.56; in experiment [5] it was -3.62 (inactive); in experiment [6] it was -1.21 (inactive); in experiment [7], -0.407 (inactive).
Consider `O=C(NO)[C@]1(Cc2ccccc2)N=C(c2ccc(OCCCO)cc2)O[C@@H]1c1ccccc1`, for which the composite z-score in experiment [1] is 2.41; in experiment [2], 0.0402; in experiment [3], -0.592 (inactive); with XIP peptide (Xip251-270), -1.32. Moreover, the z-score was -1.26 in experiment [4], -5.15 (inactive) in experiment [5], -0.593 (inactive) in experiment [6] and -0.0319 (inactive) in experiment [7].
